Our source for the Potency and outcome values is PubChem BioAssay (Tox21).

SMILES strings stand for the structures. Records with an inconclusive call do not appear. Activity calls are given as the source filed them. Unless noted, calls follow the shape of the dose curve; as a rule, active = well fitted curve in the direction sought with a large enough effect in the repeat runs; inconclusive = weak or mixed curves; inactive = no such curve, though single readings can be large; an effect the other way counts as inactive or inconclusive.

A short description of assay [1]: qHTS assay for small molecule agonists of the p53 signaling pathway (AID 651631; calls by dose curve; also: nearly all actives have a fitted effect of over 15% in size; also: potency is read from the fitted curve at half-maximal effect). Summed up: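 Stably transfected HCT-116 cells (beta-lactamase behind p53 response elements) get compounds after a 5 h settling period; 16 h later at 37 °C, FRET substrate is loaded and fluorescence read after 2 h.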
A general note: In qHTS, concentration-response curves come from the screen itself.

Assay [2] can be described thus: qHTS assay for small molecules that induce genotoxicity in human embryonic kidney cells expressing luciferase-tagged ATAD5 (AID 651632). Also: nearly all actives have a fitted effect of over 15% in size. Summed up: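 Increased luciferase signal from ATAD5-tagged reporter cells indicates DNA-damage-driven ATAD5 induction. HEK293T cells are treated for 16 hr at 37C before detection with Amplite.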
Assay [3] is described as follows: qHTS assay for small molecule agonists of the p53 signaling pathway - cell viability (AID 651633; calls by dose curve; also: nearly all actives have a fitted effect of over 30% in size; also: potency is read from the fitted curve at half-maximal effect). Summed up: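 p53RE-bla cells were treated with compound for 16 hours at 37 C. Cytotoxicity was then measured as CellTiter-Glo luminescence after 30 min at room temperature.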
The nature of assay [4]: qHTS assay for small molecules that induce genotoxicity in human embryonic kidney cells expressing luciferase-tagged ATAD5 - cell viability (AID 651634; calls by dose curve; also: nearly all actives have a fitted effect of over 25% in size). Summed up: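 Cytotoxicity counterscreen in HEK293T cells bearing an ATAD5-luciferase reporter: live-cell protease activity measured by CellTiter-Fluor fluorescence after 15.5 hr compound exposure.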
A short description of assay [5]: qHTS assay for small molecule disruptors of the mitochondrial membrane potential - cell viability (AID 720634; calls by dose curve;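 also: human HepG2 liver cancer cells; nearly all actives have a fitted effect of over 20% in size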). Summed up:
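After overnight attachment at 37 C, HepG2 cells received compound or DMSO vehicle for 1 hr. Viability is then taken from ATP-driven luminescence following a 30 min room-temperature CellTiter-Glo step.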

Assay [6] can be described thus: qHTS assay for small molecule disruptors of the mitochondrial membrane potential (AID 720635). Also: potency is read from the fitted curve at half-maximal effect. Summed up:
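HepG2 cells exposed to compound 1 hr at 37C, then Mito-MPS dye 30 min. Ratio read of aggregate (540/590 nm) versus monomer (490/535 nm) fluorescence.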

Assay [7] is described as follows: qHTS assay to test for compound auto fluorescence at 590 nm (red) in HepG2 cells (AID 720674). Summed up:
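Seeding: 2,000 HepG2 cells/well, MEM/10% FBS, overnight 37 C. Dosing: compound vs DMSO. Incubation: 1 hr, 37 C, 5% CO2. Read: fluorescence 540 ex/590 em, Rose Bengal sodium as red reference.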

Assay [8] can be described thus: qHTS assay to test for compound auto fluorescence at 535 nm (green) in HepG2 cells (AID 720675).
Assay [9] can be described thus: qHTS assay to test for compound auto fluorescence at 460 nm (blue) in HEK293 cells (AID 720678). Summed up: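 Blue-channel (Ex/Em 405/460 nm) intensity measured in HEK293 cultures after overnight compound exposure at 37C; signal expressed relative to triamterene. Cells plated 2,000 per well in 10% dialyzed FBS medium and allowed 4-5 hr to attach.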
The nature of assay [10]: qHTS assay to test for compound auto fluorescence at 590 nm (red) in HEK293 cells (AID 720679). Summed up: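 Red-channel autofluorescence (Ex/Em 540/590 nm; Rose Bengal sodium reference) was measured after overnight 37C, 5% CO2 exposure of attached HEK293 cells, 2,000 per well in medium with 10% dialyzed FBS.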
Assay [11] can be described thus: qHTS assay to test for compound auto fluorescence at 535 nm (green) in HEK293 cells (AID 720680).
Assay [12] can be described thus: qHTS assay to test for compound auto fluorescence at 460 nm (blue) in HEK293 cell free culture (AID 720681). Summed up:
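Compounds were added to cell-free DMEM with 10% FBS and fluorescence read directly. The blue channel used 405 nm excitation and 460 nm emission, with triamterene as the reference fluorophore.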

A short description of assay [13]: qHTS assay to test for compound auto fluorescence at 590 nm (red) in HEK293 cell free culture (AID 720683). Summed up: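 Cell-free wells of DMEM with 10% FBS received compound, and intrinsic fluorescence was read at excitation/emission 540/590 nm. Values expressed as equivalence to Rose Bengal sodium.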
Assay [14] can be described thus: qHTS assay to test for compound auto fluorescence at 460 nm (blue) in HepG2 cell free culture (AID 720685). Summed up: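 Compound (23 nL) or DMSO pinned into cell-free MEM with 10% FBS; blue fluorescence read at 405/460 nm excitation/emission, expressed as auto-fluorescence equivalency to triamterene.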
A short description of assay [15]: qHTS assay to test for compound auto fluorescence at 460 nm (blue) in HepG2 cells (AID 720687). Summed up:
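HepG2 cells in MEM with 10% FBS, attached overnight at 37 C, were exposed to compound or DMSO for 1 hr at 37 C, 5% CO2. Blue fluorescence was read at 405/460 nm, with triamterene as reference fluorophore.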

Assay [16] can be described thus: qHTS assay to test for compound auto fluorescence at 535 nm (green) in HEK293 cell free culture (AID 720682). Summed up:
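Using fluorescein as calibrant, autofluorescence was quantified at 485/535 nm in cell-free DMEM containing 10% FBS after pintool addition of compound or vehicle.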

A short description of assay [17]: qHTS assay to test for compound auto fluorescence at 590 nm (red) in HepG2 cell free culture (AID 720684). Summed up: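 Compounds are added to culture medium (MEM, 10% FBS) lacking cells, then fluorescence is read at excitation 540 nm, emission 590 nm, with Rose Bengal sodium as the equivalency standard.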
Assay [18] is described as follows: qHTS assay to test for compound auto fluorescence at 535 nm (green) in HepG2 cell free culture (AID 720686).
The target of assay [19] is Glucocorticoid receptor (Homo sapiens) (UniProt P04150). Briefly: qHTS assay to identify small molecule agonists of the glucocorticoid receptor (GR) signaling pathway (AID 720691; active = well fitted activation curve with a large enough effect in the signal ratio in the repeat runs, not every such curve was filed as active; the % refers to the signal ratio). The note with it: GR-bla HeLa, beta-lactamase reporter ratio, 18 h; activation: at 62.4 µM (top of the series). Summed up: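 Agonist mode in a HeLa line carrying a GRE-controlled beta-lactamase reporter. Compounds act for 18 h at 37 C before a 2 h room-temperature FRET substrate step and fluorescence reading.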
Glucocorticoid receptor (Homo sapiens), sequence (P04150 whole entry, looked up): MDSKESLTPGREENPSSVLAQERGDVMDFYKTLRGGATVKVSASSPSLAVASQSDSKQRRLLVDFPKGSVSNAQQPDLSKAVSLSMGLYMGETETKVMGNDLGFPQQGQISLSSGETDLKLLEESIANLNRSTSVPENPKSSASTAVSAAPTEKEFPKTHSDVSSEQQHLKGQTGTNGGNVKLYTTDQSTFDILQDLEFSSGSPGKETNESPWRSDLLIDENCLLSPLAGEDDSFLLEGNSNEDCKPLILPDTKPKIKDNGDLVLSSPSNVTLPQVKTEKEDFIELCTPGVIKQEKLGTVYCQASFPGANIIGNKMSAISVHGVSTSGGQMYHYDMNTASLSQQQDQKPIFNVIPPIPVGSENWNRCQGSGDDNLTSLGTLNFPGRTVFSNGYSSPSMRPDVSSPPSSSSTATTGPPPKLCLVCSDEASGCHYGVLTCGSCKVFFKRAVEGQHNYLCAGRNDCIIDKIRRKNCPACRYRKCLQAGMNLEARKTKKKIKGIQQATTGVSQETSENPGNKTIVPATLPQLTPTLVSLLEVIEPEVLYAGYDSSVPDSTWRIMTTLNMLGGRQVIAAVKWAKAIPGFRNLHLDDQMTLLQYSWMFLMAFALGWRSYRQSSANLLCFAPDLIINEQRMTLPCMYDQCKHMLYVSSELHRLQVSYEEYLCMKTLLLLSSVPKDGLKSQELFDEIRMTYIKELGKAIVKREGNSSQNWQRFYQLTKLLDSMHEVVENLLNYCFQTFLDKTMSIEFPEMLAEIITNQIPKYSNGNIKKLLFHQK

The target is the same in assay [20]. Nature of the assay: qHTS assay to identify small molecule antagonists of the glucocorticoid receptor (GR) signaling pathway (AID 720692; active = well fitted inhibition curve with a large enough effect in the signal ratio in the repeat runs, not every such curve was filed as active; the % refers to the signal ratio). Summed up:
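Cells plated, rested 4 h at 37 C/5% CO2; compounds in DMSO pin-transferred; dexamethasone added to 5 nM final; 18 h at 37 C; B/G FRET substrate added, 2 h room temperature; fluorescence measured.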

Consider `S=C1NC=NC2N=CNC12` (configuration not stated), for which the values for the Potency in assay [1], in [3] and in assay [6] were 3.44 µM (active), 0.545 µM (active) and 4.86 µM (active), respectively. The Potency result in [2], in assay [4], in assay [5], in assay [8], in assay [9] and in assay [12] was “inactive” each time. The Potency entry in [14] and in assay [15] was “inactive” in each case. Moreover, the compound was classed as inactive in assay [7], in [10], in assay [11] and in assay [13].

As to `OCCCNc1ccccc1`, the Potency entry in [1], in [2], in assay [3], in [4], in assay [5] and in assay [6] was “inactive” throughout. Besides, the Potency result in assay [9], in assay [12], in assay [14], in [18], in assay [15] and in [19] was “inactive” each time. Besides, the Potency result in [20] was “inactive”. Besides, the result in assay [7], in assay [10], in [11], in assay [16], in [13] and in assay [17] was inactive.

For `C[C@@H]1C[C@H]2[C@@H]3C[C@H](F)C4=CC(=O)C=C[C@]4(C)[C@@]3(Cl)[C@@H](O)C[C@]2(C)[C@H]1C(=O)COC(=O)C(C)(C)C`, the Potency entry in assay [1], in [2], in assay [3], in assay [4], in assay [5] and in assay [6] was “inactive” throughout. Also, the Potency result in [9], in assay [12], in [14], in assay [18] and in [15] was “inactive” in each case. The result in [7], in [10], in assay [11], in assay [16], in [13] and in assay [17] was inactive.

On to `O=C(O)[C@@H]1C[C@H](CP(=O)(O)O)CCN1`, for which the Potency entry in assay [1], in [2], in [3], in assay [4], in [5] and in [6] was “inactive” in each case. In addition, the Potency result in assay [9], in [12], in assay [14], in assay [18], in assay [15] and in [19] was “inactive” throughout. Moreover, the Potency result in assay [20] is “inactive”. Also, the call in assay [7], in assay [10], in assay [11], in [16], in assay [13] and in assay [17] was inactive.

In the case of `O=C1CCC(c2ccccc2)(C2CCN(Cc3ccccc3)CC2)C(=O)N1` (configuration not stated), the Potency entry in assay [1], in assay [2], in assay [3], in [4], in [5] and in [6] was “inactive” throughout. Also, the Potency entry in [9], in [12], in [14], in [18], in assay [15] and in assay [19] was “inactive” each time. The outcome in [7], in [10], in assay [11], in assay [16], in assay [13] and in assay [17] was inactive.

As to `CCOC(=O)Cc1ccc(-c2ccccc2)cc1`, the Potency entry in assay [1], in [2], in [3], in assay [4], in [5] and in assay [6] was “inactive” throughout. Besides, the Potency result in assay [8], in assay [9], in assay [12], in assay [14] and in [15] was “inactive” throughout. The call in [7], in assay [10], in [11], in [13] and in [17] was inactive.

With `CCCCCCCCCCCCCCCCCCOCC(COP(=O)([O-])OCC[N+](C)(C)C)OC` (configuration not stated), the Potency entry in assay [1], in [2], in assay [3], in assay [4], in assay [5] and in [6] was “inactive” throughout. For the same compound, the Potency entry in [8], in assay [9], in [12], in [14], in assay [18] and in [15] was “inactive” throughout. Besides, in assay [19], the Potency result was “inactive”. The compound was classed as inactive in [7], in assay [10], in assay [11], in [13] and in assay [17].
